Pf growth 48h – P. falciparum growth inhibition at 48 hours (one generation) | Potency, µM (doses to about 28.7 µM), actives largely listed as inhibitors | P. falciparum luciferase growth in erythrocytes, 48 h | 5.9% of 310,000 active
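Compounds are pin-transferred into medium, infected erythrocytes (2% hematocrit, 0.1% parasitemia final) are added, and plates sit one parasite generation at 37 C in 5% CO2. Detection reagent is then added and luminescence measured.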
Shiga toxin inh – blocks Shiga toxin action in Vero cells. Vero cells, Shiga toxin protein synthesis inhibition reporter. inhibition, % at 38.7 µM. 9.2% of 290,000 active; in the data active means inhibition mostly above about 28%, no sharp cut-off; inactive means mostly below about 43%
Cycloheximide cs – affects cycloheximide protein synthesis inhibition readout, counter-screen. cell reporter, cycloheximide protein synthesis inhibition counterscreen. max response, %. 12% of 300,000 active; in the data active means max response mostly above about 13%, no sharp cut-off; inactive means mostly below about 14%; further: read at 38.3 µM for the half of the compounds with a filed dose
HCMV antiviral – human cytomegalovirus inhibition | HFF cells, HCMV-luciferase reporter, 72 h; hits give low values | 4.5% of 410,000 active | activity change, negative = inhibition, % at 57.5 µM; in the data active means activity change below about -60%; inconclusive means no clear call, values can overlap the other calls; inactive means above about -39%
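Compounds were evaluated in HFFs infected with an HCMV luciferase reporter virus (MOI 1 PFU/cell). Luciferase in lysates collected 72 h post infection served as the replication measure.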
Pf growth 96h – inhibits malaria parasite growth, 96 h. 6.9% of 320,000 active. P. falciparum luciferase reporter growth, 96 h. Potency, µM (highest dose often 28.7 µM), most hits filed as inhibitors
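Infected RBCs, 2% Hct / 0.05% parasitemia final; luciferase-reporter P. falciparum; cpd 96 h, 37 C, 5% CO2; luciferase detection reagent; luminescence.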
Large screens that a line does not name were inactive. Compounds with a hit are over-represented: about 20% of the library has one in this group of screens. Unless noted, the call rests on the fitted dose curve; in most records, active means well fitted inhibition curve with a large enough effect; inconclusive means small, poorly fitted or top-dose-only effect, or another doubt; inactive means no such curve, though single readings can be large or run the other way.

CCc1c2c(nc3ccc(OC(=O)N4CCC(N5CCCCC5)CC4)cc13)-c1cc3c(c(=O)n1C2)COC(=O)C3(O)CC (stereo unspecified)	none (no result: Pf growth 48h, HCMV antiviral, Pf growth 96h)
CCN1CCc2c(C#N)c(N3CCCCC3)nc(NCc3ccccc3)c2C1	Pf growth 48h inconclusive, Pf growth 96h 2.6µM
O=C1N(c2ccccc2C(F)(F)F)OC1(Cc1ccccc1)c1ccccc1 (stereo unspecified)	Pf growth 48h 1µM, Pf growth 96h inconclusive (no result: Shiga toxin inh, Cycloheximide cs)
COc1ccc(C(=O)Nc2ccccc2C(=O)NC(Cc2ccc(O)cc2)C(=O)NNC(=O)c2ccccc2)cc1 (stereo unspecified)	Pf growth 48h 10µM, Cycloheximide cs 20
CCc1cc(/C(Cc2ccccn2)=N\O)c(O)cc1O	HCMV antiviral inconclusive (no result: Pf growth 48h)
CC1CCC2C(=O)N(c3cccc(C(=O)Nc4ccccc4Cl)c3)C(=O)C2C1 (stereo unspecified)	Pf growth 96h 12µM
CC(C)(C)C#CC(CCc1ccccc1)OS(N)(=O)=O (stereo unspecified)	Pf growth 48h inconclusive, Cycloheximide cs 12, Pf growth 96h inconclusive (no result: HCMV antiviral)
CCCCN1C(=O)NC(c2cccc([N+](=O)[O-])c2)C(C(=O)OCC)=C1C (stereo unspecified)	none (no result: Pf growth 48h, Shiga toxin inh, Cycloheximide cs, Pf growth 96h)
COc1ccc(-c2c(C)nn3c(N)c(-c4ccccc4)cnc23)cc1OC	Pf growth 48h inconclusive, Cycloheximide cs 18
Cc1sc(NC(=O)c2ccco2)c(C(c2ccccc2)N2CCC(C)CC2)c1C (stereo unspecified)	Pf growth 48h 5.2µM, HCMV antiviral inconclusive, Pf growth 96h inconclusive
O=C(Nc1ccc(Cl)c(Cl)c1)Nn1cnnc1	none
Cc1ccc(C)c(NC(=O)CCC(=O)N/N=C/c2ccc3c(c2)OCO3)c1	Cycloheximide cs 20
NNC(=O)c1sc(-c2ccccc2)cc1N	Pf growth 48h inconclusive, Shiga toxin inh 50, Cycloheximide cs 19
O=C(CCc1ccc(O)c(O)c1)N/N=C/c1ccc2c(c1)OCO2	Pf growth 48h inconclusive, Cycloheximide cs 33, Pf growth 96h inconclusive
CC1(C)N=C(N)NC(Nc2cccc(Br)c2)=N1	Pf growth 96h 1.2µM (no result: Pf growth 48h)
CC1CCN(CC(CS(=O)(=O)c2ccc([N+](=O)[O-])cc2)N2CCC(C)CC2)CC1 (stereo unspecified)	Pf growth 48h inconclusive, HCMV antiviral -62.3, Pf growth 96h inconclusive
CC(C)[C@]1(c2ccccc2)ON(c2ccccc2C(F)(F)F)C1=O	Pf growth 48h 1.9µM, Pf growth 96h 4.7µM (no result: Shiga toxin inh, Cycloheximide cs, HCMV antiviral)
Cc1ccc(C(=O)Nc2cc3[nH]c(=O)oc3cc2C)cc1	Shiga toxin inh 24, Pf growth 96h inconclusive
Cc1ccc(C2=CC(c3ccccc3C)n3c(nc4ccccc43)N2)cc1 (stereo unspecified)	none (no result: Pf growth 48h, Shiga toxin inh, Cycloheximide cs, Pf growth 96h)
CCOP(=O)(OCC)/C(=C/N1CCCCC1)NC(=O)c1ccccc1	Cycloheximide cs 13, Pf growth 96h inconclusive
O=c1c2ccccc2nnn1-c1ccccc1	none (no result: Pf growth 48h, Shiga toxin inh, Cycloheximide cs, Pf growth 96h)
CC(C)(C)[C@H]1C=C(C(=O)N2CCN(Cc3ccccc3)CC2)O[C@@H](OCCCCO)C1	Pf growth 48h inconclusive, Pf growth 96h inconclusive
COc1ccc(CNn2c(C)nc3ccccc3c2=O)cc1	none
CCOC(CNC(=O)c1[nH]c(C(F)(F)F)nc1-c1ccccc1)OCC	none (no result: Pf growth 48h, Shiga toxin inh, Cycloheximide cs, Pf growth 96h)
COc1cc(-c2ccc(-[n+]3nc(-c4ccccc4)nn3-c3ccc([N+](=O)[O-])cc3)c(OC)c2)ccc1-[n+]1nc(-c2ccccc2)nn1-c1ccc([N+](=O)[O-])cc1	Pf growth 48h 5.4µM, Pf growth 96h 6.7µM (no result: Shiga toxin inh, Cycloheximide cs, HCMV antiviral)
CCn1c(=O)c(=O)[nH]c2c(=O)oc3ccc(S(=O)(=O)Nc4ccccc4)cc3c21	none
Cc1cc(N/N=C/c2ccccc2)nc(N)n1	Pf growth 48h inconclusive, Shiga toxin inh 50, Cycloheximide cs 20
CCCn1cnc2c(oc3ccccc32)c1=O	Shiga toxin inh 39, Cycloheximide cs 29, Pf growth 96h inconclusive
Cc1ccc(-n2c(=O)c3c(C)c(C)sc3n(CC(=O)NCc3ccccc3)c2=O)cc1C	none (no result: Pf growth 48h, Shiga toxin inh, Cycloheximide cs, Pf growth 96h)
CCCOc1ccc(NC(=O)OC2CCN(C)CC2)cc1	Pf growth 96h inconclusive
NNC(=O)c1cc(-c2ccccc2)sc1N	Pf growth 48h 9.3µM, Cycloheximide cs 36, Pf growth 96h inconclusive
CCN(CC)S(=O)(=O)c1ccc(N2CCN(c3ccccc3O)CC2)nc1	Pf growth 48h inconclusive, Pf growth 96h 13µM
Cc1nn(-c2ccc(F)cc2)c(C)c1/C=C/C(=O)N1CCNC(=O)C1	Pf growth 96h inconclusive
CC[C@H](C)[C@H](NC(=O)CNC(=O)[C@H](C)NC(=O)[C@H](C)N)C(=O)NCC(=O)N[C@H](C(=O)N[C@@H](CC(C)C)C(=O)N[C@H](C(=O)N[C@H](C(=O)O)C(C)C)[C@@H](C)O)[C@@H](C)CC	none (no result: Pf growth 48h, HCMV antiviral, Pf growth 96h)
COc1cc2ccc(NC(C)=O)cc2cc1OC	none (no result: Pf growth 48h, Shiga toxin inh, Cycloheximide cs, Pf growth 96h)
CC(C)C(NC(=O)c1ccccc1NC(=O)c1ccccc1)C(=O)NNC(=O)c1ccncc1 (stereo unspecified)	Pf growth 48h inconclusive, Pf growth 96h inconclusive
Cc1cccc(-c2nc3ccccc3c(=O)n2NC(=O)c2cccnc2Cl)c1	HCMV antiviral -69
CCOc1nc(NC(=O)NS(=O)(=O)Oc2cccc(F)c2)nc(-c2ccccc2)n1	none (no result: Pf growth 48h, Shiga toxin inh, Cycloheximide cs, Pf growth 96h)
COc1cc(OC)c2c(-c3ccccc3)cc(=O)oc2c1C(CC(=O)N1CCN(c2ccccc2)CC1)c1ccc2c(c1)OCO2 (stereo unspecified)	Pf growth 48h inconclusive, Pf growth 96h inconclusive (no result: HCMV antiviral)
COc1ccccc1N1CCN(S(=O)(=O)c2c(C)nc3sc(C)c(C)n3c2=O)CC1	none (no result: Pf growth 48h, Shiga toxin inh, Cycloheximide cs, Pf growth 96h)
O=C1CSC(c2ccccc2F)N1c1ccccc1F (stereo unspecified)	none (no result: Pf growth 48h)
COc1ccc2c(c1)C(C(Nc1ccc(C)cc1)c1ccc(Cl)cc1)C(=O)N2C (stereo unspecified)	none (no result: Pf growth 48h, Shiga toxin inh, Cycloheximide cs, Pf growth 96h)
CC(C)(C)OC(=O)/C=C/[C@@H]1Cc2cc(C(F)(F)F)ccc2N1	none (no result: Pf growth 48h, Shiga toxin inh, Cycloheximide cs, Pf growth 96h)
COc1cc(OC)c2c(-c3ccccc3)cc(=O)oc2c1C(CC(=O)N1CCOCC1)c1ccc(N(C)C)cc1 (stereo unspecified)	Pf growth 48h 7.4µM, Pf growth 96h inconclusive
Cc1ccc(-n2nc(CO)c(C(=O)NC(C)c3ccccc3)n2)cc1C (stereo unspecified)	HCMV antiviral -63 (no result: Pf growth 48h, Shiga toxin inh, Cycloheximide cs, Pf growth 96h)
CC(C)(C)c1ccc(CN(Cc2ccccc2)C(c2ccccn2)c2nnnn2C(C)(C)C)cc1 (stereo unspecified)	Pf growth 48h 1.7µM (no result: Pf growth 96h)
Cc1cc(NC(c2cccnc2)c2ccc3cccnc3c2O)no1 (stereo unspecified)	Pf growth 48h 2.1µM, HCMV antiviral -104, Pf growth 96h 4.1µM
COP(=O)(c1ccc(N(C)C)cc1)C(O)c1ccccc1 (stereo unspecified)	Pf growth 48h inconclusive, Pf growth 96h inconclusive
C/C(=N\Nc1nc(-c2ccc(C)cc2C)cs1)c1cc2ccccc2oc1=O	Pf growth 96h inconclusive
CC(C)C(=O)Nc1ccc2nn(-c3ccc(F)cc3)nc2c1	Shiga toxin inh 46, Cycloheximide cs 28 (no result: HCMV antiviral)
Cc1ccc(-n2nc3ccc(NC(=O)c4ccco4)cc3n2)cc1	Shiga toxin inh 51, Cycloheximide cs 38 (no result: Pf growth 48h)

Source: PubChem (National Center for Advancing Translational Sciences (NCATS))
